SMILES strings stand for the structures.

For the assay, the target named is Glucose transporter (Leishmania mexicana) (UniProt O61059). In words: ST_JUDE_LEISH: Cytotoxicity at 2uM final concentration against transgenic Leishmania Mexicana promastigotes LmGT2 that are glucose transport deficient and complemented with the L. Mexicana glucose transporter 2. Activity is measured by DNA content using SYBR green in vitro. The assay is classed as functional.
Consider `O=C(/C=C/c1ccc(Cl)cc1)NCCCCCN1CCCN(C(=O)Nc2cccc(Cl)c2)CC1`, for which the inhibition is -1.25%.
As for `Cn1c(-c2ccccc2)cc2c3c(=O)cc(C(F)(F)F)[nH]c3ccc21`, the figure is 14.1%.
Under `CCCCCCN1CCCN(Cc2cccc(C(=O)Nc3ccc(C(C)(C)C)cc3)c2)CC1` stands 0.65%.
As for `COc1ccc(Nc2nccc(-c3ccc4ccnc(NCCCCN)c4c3)n2)cc1`, the figure is -4.14%.
On to `Cc1cc(N(C)C)nc(Nc2ccc(NC(=O)CCc3ccccc3)cc2)n1`, for which the inhibition was 2.1%.
Under `COc1ccc(CCNc2nc(NCc3ccccc3)c3cc(OC)c(OC)cc3n2)cc1OC` stands 0.26%; under `N#Cc1ccc(C(=O)Nc2ccc(-c3cccc(CN4CCCC4)c3)cc2)cc1`, -0.82%.
Under `CC(C)CNCc1ccc(-c2cccc(-c3nc4ccccc4[nH]3)c2)cc1` stands 0.1%; under `COc1ccc(CNCc2ccccc2)cc1-c1ccc(OC)c(S(=O)(=O)NCCN2CCCC2)c1`, 3.45%; under `O=C(Nc1ccc(SC(F)(F)F)cc1)Nc1ccnc2ccccc12`, -2.28%.
As for `CS(=O)(=O)CCNCc1cccc(-c2ccc3c(Nc4ccc(Oc5cccnc5)cc4)ccnc3c2)c1`, the figure is -3%.
As to `Cc1cc(F)ccc1Nc1nc(N(C)c2ccccc2)c2cccc(OCCO)c2n1`, the inhibition amounted to 4.48%.
As for `Cc1ccc(CNC(=O)[C@H](Cc2ccccc2)Nc2cc(C)nc(NCCc3ccc(F)cc3)n2)cc1`, the figure is 10.6%; as for `Nc1nc(N)c2c3c(cnc2n1)CCCC3`, 10.8%.
Under `CC12CC3CC(C)(C1)CC(Nc1nc(N4CCOCC4)nc4ccccc14)(C3)C2` stands -0.7%; under `COc1ccc(CN(C)Cc2ccc(NC(=O)c3cccc4c(=O)c5cccc(C)c5[nH]c34)cc2)cc1OC`, 0.44%.

For the origin of these results see ChEMBL document CHEMBL3433997, “St. Jude Leishmania screening dataset” (2016).
